According to PubChem BioAssay (Tox21):
Records with an inconclusive call do not appear. Calls of active or inactive are those of the source. Unless noted, calls follow the shape of the full dose curve.

Experiments:
[1] = Nuclear factor erythroid 2-related factor 2/antioxidant responsive element (Nrf2/ARE) small molecule agonists: qHTS cell viability counter screen in human keratinocytes (AID 1919968; active = well fitted curve in the direction sought with a large enough effect in the repeat runs; an effect the other way counts as inactive or inconclusive; also: nearly all actives have a fitted effect of over 55% in size)
Summary of the method: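 KeratinoSens HaCaT cells, 1,500/well, preincubated 5 h, then exposed to compounds in DMSO for 23 h at 37 C/5% CO2. Viability read as CellTiter-Fluor fluorescence after 1 h, in the same wells as the ARE-luciferase read.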

[2] = Nuclear factor erythroid 2-related factor 2/antioxidant responsive element (Nrf2/ARE) small molecule agonists: luciferase reporter gene qHTS assay in human keratinocytes (AID 1919969); also: nearly all actives have a fitted effect of over 35% in size
[3] = biological target: Gonadotropin-releasing hormone receptor (Homo sapiens) (UniProt P30968); experiment: Human gonadotropin-releasing hormone receptor (GnRHR) small molecule agonists, calcium flux assay in GnRHR-HEK293 cells (AID 1920063); also: nearly all actives have a fitted effect of over 35% in size
Sequence of Gonadotropin-releasing hormone receptor (Homo sapiens) (P30968 whole entry, looked up): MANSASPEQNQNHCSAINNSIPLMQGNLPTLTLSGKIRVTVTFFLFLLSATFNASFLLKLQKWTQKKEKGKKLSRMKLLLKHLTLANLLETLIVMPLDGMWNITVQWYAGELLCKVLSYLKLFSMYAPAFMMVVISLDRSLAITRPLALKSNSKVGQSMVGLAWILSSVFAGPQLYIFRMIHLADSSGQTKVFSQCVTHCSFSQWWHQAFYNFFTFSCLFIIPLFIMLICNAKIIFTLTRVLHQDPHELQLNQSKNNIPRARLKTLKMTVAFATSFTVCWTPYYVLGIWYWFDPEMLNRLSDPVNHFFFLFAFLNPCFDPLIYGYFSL
Summary of the method: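 HEK293 cells stably expressing human GnRHR were dye-loaded for 1 h at 37 C. Compound was added in agonist mode and fluorescence (Ex/Em 480/540) recorded kinetically for 3 min. Fifteen concentrations, triplicates.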

[4] = biological target: KiSS-1 receptor (Homo sapiens) (UniProt Q969F8); experiment: Human kisspeptin (KISS1R) small molecule agonists, calcium flux assay in KISS1R-HEK293 cells (AID 1920064; active = well fitted curve in the direction sought with a large enough effect in the repeat runs; an effect the other way counts as inactive or inconclusive)
Sequence of KiSS-1 receptor (Homo sapiens) (Q969F8 whole entry, looked up): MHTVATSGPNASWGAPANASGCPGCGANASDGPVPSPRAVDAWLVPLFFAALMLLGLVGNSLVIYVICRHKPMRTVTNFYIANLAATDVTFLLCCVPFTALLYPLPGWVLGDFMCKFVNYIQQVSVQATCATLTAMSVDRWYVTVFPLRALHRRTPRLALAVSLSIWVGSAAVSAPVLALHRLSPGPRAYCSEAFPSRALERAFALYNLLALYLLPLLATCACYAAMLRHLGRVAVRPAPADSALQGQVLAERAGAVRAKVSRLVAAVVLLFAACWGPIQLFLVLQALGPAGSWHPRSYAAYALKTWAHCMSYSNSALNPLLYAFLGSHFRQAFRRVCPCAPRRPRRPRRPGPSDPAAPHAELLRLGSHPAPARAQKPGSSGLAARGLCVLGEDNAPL
Summary of the method: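 HEK293 cells stably expressing human KISS1R were loaded with calcium dye for 1 h at 37 C, then given compound; fluorescence (Ex/Em 480/540) was read kinetically for 3 min. Fifteen concentrations, triplicate.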

[5] = p53 small molecule agonists, cell-based qHTS assay with human liver microsomes (AID 1963577);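 also: p53 response element beta-lactamase reporter cells with liver microsomes plus NADPH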
Summary of the method: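 Reporter activation was measured by LiveBLAzer fluorescence intensity in p53RE-bla cells, which had been exposed to compounds for 16 h at 37 C alongside 0.5 mg/mL human liver microsomes and 0.5 mg/mL NADPH (final concentrations).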

[6] = p53 small molecule agonists, cell-based qHTS assay with human liver microsomes: qHTS cell viability counter screen (AID 1963579); also: nearly all actives have a fitted effect of over 45% in size
Summary of the method: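 HLM-supplemented (0.5 mg/mL final) and NADPH-supplemented (0.5 mg/mL final) p53RE-bla cultures, 4,000 cells per well, were dosed with compounds in DMSO for 16 h at 37 C; luminescent ATP detection (CellTiter-Glo, 30 min, room temperature) quantified surviving cells.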

[7] = p53 small molecule agonists, cell-based qHTS assay with rat liver microsomes: qHTS cell viability counter screen (AID 1963580); also: nearly all actives have a fitted effect of over 45% in size
Summary of the method: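 Viability is assessed in parallel with the p53 reporter read: HCT-116 p53RE-bla cells receive compounds plus rat microsomes and NADPH (0.5 mg/mL final apiece), incubate 16 h at 37 C, and then CellTiter-Glo luminescence is recorded.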

[8] = p53 small molecule agonists, cell-based qHTS assay: qHTS cell viability counter screen (AID 1963581); also: nearly all actives have a fitted effect of over 45% in size
Summary of the method: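 p53RE-bla HCT-116 cells, compounds added 5 h after plating and incubated 16 h at 37 C. Cytotoxicity measured in the same wells as intracellular ATP by CellTiter-Glo luminescence after 30 min at room temperature.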

[9] = p53 small molecule agonists, cell-based qHTS assay (AID 1963582; active = well fitted activation curve with a large enough effect in the signal ratio in the repeat runs, not every such curve was filed as active; the % refers to the signal ratio)
Summary of the method: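 p53RE-bla reporter cells, compounds added in DMSO after 5 h plating, incubated 16 h at 37 C. Beta-lactamase read via 2 h room-temperature LiveBLAzer B/G FRET substrate, fluorescence intensity.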

[10] = biological target: 5-hydroxytryptamine receptor 2A (Homo sapiens) (UniProt P28223); experiment: 5-hydroxytryptamine receptor 2A (HTR2A) small molecule antagonists, cell-based qHTS assay (AID 1963586); also: nearly all actives have a fitted effect of over 45% in size
Sequence of 5-hydroxytryptamine receptor 2A (Homo sapiens) (P28223 whole entry, looked up): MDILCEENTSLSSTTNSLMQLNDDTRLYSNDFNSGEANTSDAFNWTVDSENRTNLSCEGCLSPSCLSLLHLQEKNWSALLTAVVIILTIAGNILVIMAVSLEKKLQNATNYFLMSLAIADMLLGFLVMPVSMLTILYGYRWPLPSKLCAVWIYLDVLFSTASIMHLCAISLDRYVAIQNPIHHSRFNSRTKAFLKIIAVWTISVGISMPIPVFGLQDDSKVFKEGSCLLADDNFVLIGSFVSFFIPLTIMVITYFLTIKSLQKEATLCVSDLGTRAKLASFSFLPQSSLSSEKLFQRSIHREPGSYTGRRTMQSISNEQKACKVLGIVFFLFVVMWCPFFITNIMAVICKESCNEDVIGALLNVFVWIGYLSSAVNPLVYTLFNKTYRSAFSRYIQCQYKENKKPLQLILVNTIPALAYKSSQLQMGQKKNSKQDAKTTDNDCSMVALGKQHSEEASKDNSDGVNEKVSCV
Summary of the method: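 Antagonist-mode intracellular calcium assay: DOI (4 nM) added after 5 min compound pre-incubation at room temperature to dye-loaded HTR2A-CHO cells. Fluorescence followed for 3 min, sampled every second.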

[11] = biological target: 5-hydroxytryptamine receptor 2A (Homo sapiens) (UniProt P28223); experiment: 5-hydroxytryptamine receptor 2A (HTR2A) small molecule agonists, cell-based qHTS assay (AID 1963587); also: nearly all actives have a fitted effect of over 30% in size
Summary of the method: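 CHO cells stably expressing human HTR2A, plated 18 h, loaded with calcium dye 1 h at 37 C. Agonist mode: compounds added and intracellular calcium fluorescence recorded kinetically for 2 min at 1 sec intervals.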

[12] = biological target: Muscarinic acetylcholine receptor M1 (Homo sapiens) (UniProt P11229); experiment: Cholinergic receptor muscarinic 1 (CHRM1) small molecule antagonists, cell-based qHTS assay (AID 1963588); also: nearly all actives have a fitted effect of over 40% in size
Sequence of Muscarinic acetylcholine receptor M1 (Homo sapiens) (P11229 whole entry, looked up): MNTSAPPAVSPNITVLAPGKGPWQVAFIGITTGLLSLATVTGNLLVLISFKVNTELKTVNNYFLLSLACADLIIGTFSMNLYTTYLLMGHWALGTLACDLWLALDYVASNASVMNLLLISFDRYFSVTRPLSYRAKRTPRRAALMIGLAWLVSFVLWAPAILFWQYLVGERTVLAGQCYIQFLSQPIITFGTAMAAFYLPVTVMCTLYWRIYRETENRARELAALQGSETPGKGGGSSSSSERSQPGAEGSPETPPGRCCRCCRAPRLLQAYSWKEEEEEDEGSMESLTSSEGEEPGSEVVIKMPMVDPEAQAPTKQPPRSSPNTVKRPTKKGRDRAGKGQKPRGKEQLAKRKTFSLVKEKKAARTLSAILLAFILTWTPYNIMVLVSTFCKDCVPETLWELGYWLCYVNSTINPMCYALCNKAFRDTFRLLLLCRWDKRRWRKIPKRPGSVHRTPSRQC
Summary of the method: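 CHRM1-CHO calcium-flux assay, antagonist mode. Cells were seeded 18 h, dye-loaded 1 h at 37 C and given compound for 5 min at RT, then acetylcholine was added at 50nM. FDSS fluorescence was read 3 min; 15 concentrations, three runs.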

[13] = biological target: Muscarinic acetylcholine receptor M1 (Homo sapiens) (UniProt P11229); experiment: Cholinergic receptor muscarinic 1 (CHRM1) small molecule agonists, cell-based qHTS assay (AID 1963589); also: nearly all actives have a fitted effect of over 35% in size
Summary of the method: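 CHO cells stably expressing human CHRM1 were loaded with calcium dye for 1 h at 37 C, then compound was added in agonist mode. Intracellular calcium fluorescence was followed kinetically at 1 s intervals. Fifteen concentrations were tested in three independent runs.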

[14] = cAMP Responsive Elements (CRE) small molecule agonists, cell-based qHTS assay (AID 1963590)
Summary of the method: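 CRE-bla HEK 293T cells, 2,000/well in DMEM with 10% dialyzed FBS and 25 mM HEPES, pre-incubated 18 h at 37 C, then exposed to compound 3 h at 37 C. Beta-lactamase reporter read with LiveBLAzer B/G FRET substrate after 2 h at room temperature.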

[15] = cAMP Responsive Elements (CRE) small molecule antagonists, cell-based qHTS assay (AID 1963591; active = well fitted inhibition curve with a large enough effect in the signal ratio in the repeat runs, not every such curve was filed as active; the % refers to the signal ratio)
Summary of the method: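 CRE-bla HEK293T cells plated 18 h, then given compound plus NKH477 at 0.25 uM final for 3 h at 37C. Beta-lactamase reporter read with LiveBLAzer B/G FRET substrate after 2 h at room temperature.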

[16] = biological target: Beta-2 adrenergic receptor (Homo sapiens) (UniProt P07550); experiment: Adrenergic beta2 receptor (ADRB2) small molecule antagonists, cell-based qHTS assay (AID 1963592); also: series mostly up to about 92 µM; nearly all actives have a fitted effect of over 50% in size
Sequence of Beta-2 adrenergic receptor (Homo sapiens) (P07550 whole entry, looked up): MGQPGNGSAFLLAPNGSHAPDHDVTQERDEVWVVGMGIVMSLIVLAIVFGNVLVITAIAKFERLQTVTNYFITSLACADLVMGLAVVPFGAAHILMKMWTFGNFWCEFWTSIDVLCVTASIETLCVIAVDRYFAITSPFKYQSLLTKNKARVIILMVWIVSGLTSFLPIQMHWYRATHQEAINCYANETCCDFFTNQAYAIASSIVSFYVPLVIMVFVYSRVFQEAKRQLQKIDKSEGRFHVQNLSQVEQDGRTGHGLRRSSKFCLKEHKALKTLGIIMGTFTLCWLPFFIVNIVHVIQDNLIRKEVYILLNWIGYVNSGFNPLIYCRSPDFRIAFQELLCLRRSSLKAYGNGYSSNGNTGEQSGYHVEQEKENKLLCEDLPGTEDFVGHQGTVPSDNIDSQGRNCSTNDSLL
Summary of the method: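 Cells (CHO, stable ADRB2 overexpression) incubated 18-20hr at 37C; compounds added from DMSO; agonist mix (1nM isoproterenol, 100uM IBMX, 25uM Ro-20-1724) added; 0.5hr RT; d2-cAMP and anti-cAMP-cryptate added; 1hr RT; 665/615 nm read.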

[17] = biological target: Beta-2 adrenergic receptor (Homo sapiens) (UniProt P07550); experiment: Adrenergic beta2 receptor (ADRB2) small molecule agonists, cell-based qHTS assay (AID 1963593);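 also: CHO cells stably overexpressing human ADRB2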
Summary of the method: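 CHO cells stably over-expressing ADRB2 were plated overnight at 37C, then dosed with compounds plus a stimulation mix containing 100uM IBMX and 25uM Ro-20-1724 for 0.5hr at room temperature. cAMP was measured by HTRF competition, 1hr.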

[18] = biological target: D(2) dopamine receptor (Homo sapiens) (UniProt P14416); experiment: Dopamine D2 receptor (DRD2) small molecule agonists, cell-based qHTS assay (AID 1963594); also: nearly all actives have a fitted effect of over 35% in size
Sequence of D(2) dopamine receptor (Homo sapiens) (P14416 whole entry, looked up): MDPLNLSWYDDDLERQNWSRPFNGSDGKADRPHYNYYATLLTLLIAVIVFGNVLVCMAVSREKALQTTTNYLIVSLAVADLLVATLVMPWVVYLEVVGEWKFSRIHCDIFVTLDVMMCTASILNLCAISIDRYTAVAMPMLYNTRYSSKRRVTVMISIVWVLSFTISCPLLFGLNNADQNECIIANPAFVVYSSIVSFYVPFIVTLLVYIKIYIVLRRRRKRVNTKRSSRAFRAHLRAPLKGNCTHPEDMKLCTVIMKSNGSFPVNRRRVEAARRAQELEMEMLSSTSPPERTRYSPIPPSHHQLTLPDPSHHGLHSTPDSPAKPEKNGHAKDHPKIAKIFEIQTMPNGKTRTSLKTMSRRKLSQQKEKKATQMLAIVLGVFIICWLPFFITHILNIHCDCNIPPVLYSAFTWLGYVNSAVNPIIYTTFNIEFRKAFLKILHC
Summary of the method: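 HEK293 cells stably expressing human DRD2, pre-treated with PDE inhibitor Ro20-1724 (0.1 mM final) and compound 10 min at room temperature, then stimulated with NKH477 (200nM […]) for 30 min. cAMP read by HTRF (665/620 nm).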

[19] = biological target: D(2) dopamine receptor (Homo sapiens) (UniProt P14416); experiment: Dopamine D2 receptor (DRD2) small molecule antagonists, cell-based qHTS assay (AID 1963595; active = well fitted inhibition curve with a large enough effect in the signal ratio in the repeat runs, with a control signal flat; the % refers to the signal ratio)
Summary of the method: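 Antagonism was scored as restored cAMP in HEK293-DRD2 cells. These cells were stimulated with 200 nM NKH477 and 12 nM quinpirole for 30 min at room temperature, in the presence of 0.1 mM Ro20-1724.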
% is scaled to controls: 0 for no effect and ±100 for the full control effect.

C=C(C)C(=O)OC(C)C
inactive: Potency [1] | Potency [2] | Potency [3] | Potency [4] | Potency [5] | Potency [6] | Potency [7] | Potency [8] | Potency [9] | Potency [10] | Potency [11] | Potency [12] | Potency [13] | Potency [14] | Potency [15] | Potency [16] | Potency [17] | Potency [18] | Potency [19]

N[C@H](C(=O)O)c1ccc(O)cc1
inactive: activity change, negative = cytotoxicity [1] 7.62% [at 19 µM] | activity, positive = activation [2] 16.5% [at 19 µM] | activity change [3] -1.58% [at 11.8 µM, active compounds read high] | activation [4] 3.74% [at 15.8 µM] | activation [5] 0.205% [at 13.5 µM] | activity change, negative = cytotoxicity [6] 0.34% [at 13.5 µM] | activity change, negative = cytotoxicity [8] -1.01% [at 13.5 µM] | activation [9] -1.96% [at 13.5 µM] | activity, negative = inhibition [10] 57.4% [at 12.7 µM] | activation [11] -0.912% [at 15.9 µM] | activity, negative = inhibition [12] 8.36% [at 12.6 µM] | activation [14] -0.179% [at 19 µM] | activity change, negative = inhibition [15] 0.811% [at 18.9 µM] | activity change, negative = inhibition [16] -0.335% [at 19 µM] | activation [17] 19.3% [at 19 µM] | activation [18] -12.3% [at 19 µM] | activity change, negative = inhibition [19] 7.69% [at 18.9 µM]

Cc1cccc(N)n1
inactive: Potency [1] | Potency [2] | Potency [3] | Potency [4] | Potency [5] | Potency [8] | Potency [9] | Potency [10] | Potency [11] | Potency [12] | Potency [13] | Potency [14] | Potency [15] | Potency [16] | Potency [17] | Potency [18] | Potency [19]

CCOCOCC
inactive: Potency [1] | Potency [2] | Potency [3] | Potency [4] | Potency [5] | Potency [6] | Potency [7] | Potency [9] | Potency [10] | Potency [11] | Potency [12] | Potency [13] | Potency [14] | Potency [15] | Potency [16] | Potency [17] | Potency [18] | Potency [19]

Brc1cc(Br)cc(Br)c1
inactive: Potency [1] | Potency [2] | Potency [3] | Potency [4] | Potency [5] | Potency [6] | Potency [7] | Potency [8] | Potency [9] | Potency [10] | Potency [11] | Potency [12] | Potency [14] | Potency [16] | Potency [18] | Potency [19]

CCCC[O][Al]([O]CCCC)[O]CCCC
inactive: Potency [1] | Potency [2] | Potency [3] | Potency [4] | Potency [5] | Potency [6] | Potency [7] | Potency [8] | Potency [10] | Potency [11] | Potency [12] | Potency [14] | Potency [15] | Potency [16] | Potency [18] | Potency [19]

CC(=O)S[C@H](C(=O)N[C@H]1Cc2ccccc2[C@H]2CCC[C@@H](C(=O)O)N2C1=O)C(C)C
inactive: Potency [1] | Potency [2] | Potency [3] | Potency [4] | Potency [5] | Potency [6] | Potency [8] | Potency [9] | Potency [10] | Potency [11] | Potency [12] | Potency [13] | Potency [14] | Potency [15] | Potency [16] | Potency [17] | Potency [18] | Potency [19]

O=C(O)/C=C/c1cnc[nH]1
inactive: Potency [1] | Potency [2] | Potency [3] | Potency [4] | Potency [5] | Potency [7] | Potency [8] | Potency [9] | Potency [10] | Potency [11] | Potency [12] | Potency [13] | Potency [14] | Potency [16] | Potency [18] | Potency [19]

CC1(C)[C@H](C(=O)OCc2cccc(Oc3ccccc3)c2)[C@@H]1C=C(Cl)Cl
inactive: Potency [1] | Potency [2] | Potency [3] | Potency [4] | Potency [5] | Potency [6] | Potency [7] | Potency [9] | Potency [10] | Potency [11] | Potency [12] | Potency [13] | Potency [14] | Potency [15] | Potency [16] | Potency [18] | Potency [19]

CC1=CC[C@@]23C[C@@H]1C(C)(C)[C@@H]2CC[C@H]3C
inactive: Potency [1] | Potency [2] | Potency [3] | Potency [4] | Potency [6] | Potency [7] | Potency [8] | Potency [9] | Potency [10] | Potency [11] | Potency [12] | Potency [13] | Potency [14] | Potency [15] | Potency [16] | Potency [17] | Potency [18]

CC/C=C\CC1=C(C)CCC1=O
inactive: Potency [1] | Potency [2] | Potency [3] | Potency [4] | Potency [5] | Potency [6] | Potency [7] | Potency [8] | Potency [9] | Potency [10] | Potency [12] | Potency [13] | Potency [14] | Potency [15] | Potency [16] | Potency [17] | Potency [18] | Potency [19]

CC1CCc2nccnc21 (configuration not stated)
inactive: Potency [1] | Potency [2] | Potency [3] | Potency [4] | Potency [5] | Potency [6] | Potency [7] | Potency [8] | Potency [9] | Potency [11] | Potency [12] | Potency [13] | Potency [14] | Potency [15] | Potency [16] | Potency [17] | Potency [18] | Potency [19]
